Only some compounds are listed: those with a hit (about 21% of all), similar ones and a draw of the others.
TDP1 cell noCPT – qHTS for Inhibitors of human tyrosyl-DNA phosphodiesterase 1 (TDP1): qHTS in cells in absence of CPT | 420,000 compounds, 15% hits | DT40 Tdp1-/- hTDP1 cells, no CPT, ATP luminescence, 48 h | Potency, µM (titrated, usually from 46.2 µM), for inactives: at the highest dose activity change, negative = growth inhibition, actives largely listed as inhibitors; also: potency is read from the fitted curve at half-maximal effect; % is scaled to controls: 0 for no effect and ±100 for the full control effect; nearly all actives have a fitted effect of over 55% in size
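Stably hTDP1-transfected Tdp1-null chicken DT40 cells were treated with library compounds minus camptothecin and grown for at least 48 hr at 37 °C, after which cellular ATP was quantified by luminescence.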
ClpP mod – qHTS Assay for Activators of ClpP; purified B. subtilis ClpP, FRET peptide cleavage, 20 min; 340,000 compounds, 1.9% hits; Potency, µM (highest dose often 57.5 µM), for inactives: at the top dose activity change, negative = active; ATP-dependent Clp protease proteolytic subunit (Bacillus subtilis (strain 168)), P80244; active = well fitted falling curve with a large enough effect; inconclusive = small, poorly fitted or top-dose-only effect; inactive = no such curve, though single readings can be large or run the other way; also: potency is read from the fitted curve at half-maximal effect; the source files actives as falling curves though it sought activators and does not explain the sign; nearly all actives have a fitted effect of over 65% in size
Target sequence (P80244 whole entry, looked up): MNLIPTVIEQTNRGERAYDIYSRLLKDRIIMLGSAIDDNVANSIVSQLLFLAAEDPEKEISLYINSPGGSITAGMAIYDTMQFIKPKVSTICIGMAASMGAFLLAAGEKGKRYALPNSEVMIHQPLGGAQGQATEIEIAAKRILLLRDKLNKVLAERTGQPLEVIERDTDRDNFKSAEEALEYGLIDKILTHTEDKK
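Purified B. subtilis ClpP, 10 microg/mL final in Tris/HCl pH8 with KCl, BSA, glycerol and Tween-20, cleaved an Abz/nitrotyrosine-quenched decapeptide. Fluorescence (ex 320, em 430) was read at 0 and 20 min at room temperature. Delta was normalized to 5.8 microM ADEP and DMSO/no-enzyme controls.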
IL1B secr inh – inflammasome signaling inhibition, IL-1 beta readout. THP-1 LPS/ATP IL-1B secretion, AlphaLISA, 16 h; active compounds read low. activity change, % at 57.5 µM. 360,000 compounds, 4.7% hits; in the data active = activity change below about -50%; inconclusive = mostly about -30% to -49%; also: % is scaled to controls: 0 for no effect and ±100 for the full control effect
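THP-1 cells pretreated 1 hr with compounds (up to 57.5 uM final), then stimulated with LPS (250 ng/mL final) plus ATP (1.25 mM final); secreted IL-1B measured by AlphaLISA after 16 hr, decreased signal indicating inhibition.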
D3 ag – D3 dopamine receptor (human) agonism; D3R DiscoveRx beta-arrestin cells, luminescence, 90 min; 410,000 compounds, 0.58% hits; P35462; max activation, %; in the data active = max activation above about 30%; also: 0% is about no effect
Target sequence (P35462 whole entry, looked up): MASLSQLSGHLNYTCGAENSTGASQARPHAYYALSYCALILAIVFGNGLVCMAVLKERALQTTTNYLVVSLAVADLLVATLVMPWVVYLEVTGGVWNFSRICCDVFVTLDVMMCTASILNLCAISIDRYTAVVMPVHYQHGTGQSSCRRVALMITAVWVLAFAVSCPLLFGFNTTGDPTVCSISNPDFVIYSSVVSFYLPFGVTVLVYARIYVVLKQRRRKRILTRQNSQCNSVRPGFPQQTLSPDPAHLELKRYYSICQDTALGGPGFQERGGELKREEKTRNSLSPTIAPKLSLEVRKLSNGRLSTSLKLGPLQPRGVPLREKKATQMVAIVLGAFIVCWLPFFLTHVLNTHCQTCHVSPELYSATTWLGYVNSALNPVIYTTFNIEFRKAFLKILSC
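Cells at 1500/well, incubated overnight, then treated with pinned compounds (dopamine as control) for 90 min at 37 degrees C. DiscoveRx reagent added for 30 - 60 minutes at room temperature; luminescence read.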
DT40 TDP1 CPT – DT40-hTDP1 cell growth loss with CPT. chicken DT40 Tdp1-/-;hTDP1 cells + 20 nM CPT, ATP luminescence, 48 h. AID 686979. Potency, µM (highest dose often 46.2 µM), for the others: at the top dose activity change, negative = growth inhibition, hits mostly inhibitors. 420,000 compounds, 12% hits; also: potency is read from the fitted curve at half-maximal effect; % is scaled to controls: 0 for no effect and ±100 for the full control effect; nearly all actives have a fitted effect of over 55% in size
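Cell growth measured by CellTiter-Glo luminescence after a minimum 48 h, 37 C compound exposure with 20 nM CPT in Tdp1-knockout DT40 cells stably expressing hTDP1, seeded 400/well; qHTS titration format.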
DRD3 antagonist – antagonists of human D3 dopamine receptor; P35462; D3R cells, DiscoveRx beta-arrestin luminescence, antagonist mode; active compounds read low; max response, negative = inhibition, %; 360,000 compounds, 2.5% hits; in the data active = max response below about -50%; inconclusive = no clear call, values can overlap the other calls; also: % is scaled to controls: 0 for no effect and ±100 for the full control effect
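Cells expressing the human receptor were seeded at 1500 cells/well, incubated overnight at 37 degrees C in 5% CO2, then exposed to library compounds with dopamine controls for 90 minutes at 37 degrees C before luminescent detection.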
Starred values were filed as active, the others as inactive; ? = inconclusive; . = no result shown; [ ] = another dose, or the depositor's remark. Unless noted, calls follow the shape of the dose curve; as a rule, active = well fitted inhibition curve with a large enough effect; inconclusive = small, poorly fitted or top-dose-only effect; inactive = flat fitted curve, though single readings scatter.

SMILES | TDP1 cell noCPT | ClpP mod | IL1B secr inh | D3 ag | DT40 TDP1 CPT | DRD3 antagonist
O=C(COC(=O)c1ccc(-n2cnnn2)cc1)Nc1cc(Cl)ccc1F | -20% | -3% | -19 | 0 | 4% | -7
O=C(Nc1ccc(C(=O)N2CCCCC2)cc1)c1nsc2ccccc12 | 21µM* | 1% | . | 3 | 21µM* | .
Cc1cc(C)c(S(=O)(=O)/N=C2\C=C(Nc3ccc(C(=O)O)cc3)C(=O)c3ccccc32)c(C)c1 | 3.7µM* | . | -104* | -34 | 3.7µM* | -77*
O=C(NC12CC3CC(CC(C3)C1)C2)N1CCC(O)(c2ccc3c(c2)OCO3)CC1 | 15µM* | -4% | -11 | -13 | 7.3µM* | -27
CCC(C)(C)NC(=O)CSc1nc(Cc2ccccc2)nc2ccccc12 | ? | . | -64* | -10 | ? | -10
CC(C)C(NC(=O)c1ccoc1)c1nnc2n1CCN(C(=O)/C=C/c1ccc(F)cc1)CC2 (centres undefined) | -21% | . | . | . | 1% | .
CCOc1ccc(NC(=O)c2cnccn2)cc1 | ? | 0% | -11 | 7 | -9% | -26
Cc1cc(Br)ccc1NC(=S)N1CCOCC1 | 4% | . | -26 | 4 | 2% | 6
Cn1c(=O)n(C)c2cc(N3CCOCC3)c(NS(=O)(=O)c3ccc(F)cc3)cc21 | ? | -1% | . | -1 | ? | .
Cc1cccc(-c2nn3c(=O)cc(CN4CCN(C(=O)c5ccccc5Br)CC4)nc3s2)c1 | -16% | -1% | . | -9 | -14% | .
Cc1nc(N2CCN(c3ccccc3)CC2)[nH]c(=O)c1C | ? | 1% | 1 | -3 | -5% | 11
CCOC(=O)/C=C1\CN(C(C)c2ccccc2)S(=O)(=O)c2ccccc21 (centres undefined) | -26% | -2% | 11 | 13 | -29% | 20
CCOc1ccc2oc(C(=O)OCC(=O)NC3CCCC3)c(C)c2c1 | -10% | 4% | 14 | -1 | ? | -7
COc1cc(C(=O)NCC2(c3ccccc3)CCCC2)cc(OC)c1OC | 15µM* | 2% | 6 | -6 | 15µM* | -7
COC(=O)C1CCN(Cc2ccc3c(c2)CN(C(=O)c2ccc(-n4cnnn4)cc2)CCO3)CC1 | -7% | . | . | . | 0%[9.04 µM] | .
Cc1ccc2oc(=O)n(Cc3ccccc3Cl)c2c1 | -13% | -3% | . | -16 | 1% | .
CCC(=O)Nc1ccc(C(=O)NCc2ccccn2)cc1 | 29% | -1% | 8 | -4 | 5% | 0
C#CCN(C[C@H]1[C@H](OC(=O)NC2CC2)[C@H](OC(=O)NC2CC2)C[C@H]2C(=O)N(c3ccccc3)C(=O)[C@@H]12)S(=O)(=O)c1ccc(C)cc1 | -12% | 1% | 11 | 5 | -14% | 0
Nc1nnc(SCC(=O)Nc2cccc(Cl)c2)s1 | 7% | 27% | 4 | 0 | 11% | -2
O=C(COc1ccc2ccc(=O)oc2c1)Nc1nccs1 | -23% | 4% | -9 | 10 | -5% | 3
C/C(CC(=O)Nc1ccc(C)c(Cl)c1)=N\NC(=O)c1cccc(O)c1 | -10% | -1% | 11 | 3 | ? | 18
O=C(COC(=O)Cc1c[nH]c2ccccc12)NC1CCCCC1 | -11% | . | 11 | -2 | 10% | 6
COc1ccc(C)cc1NC(=O)c1cc2c(s1)-c1ccccc1SC2 | ? | -11% | . | 7 | ? | .
COCCCNC(=O)C1CCN(C(=O)c2cc3sccc3n2Cc2ccc(Cl)cc2)CC1 | 21µM* | -2% | . | 2 | 13µM* | .
O=C(NCC(=O)N1CCN(c2ccccc2O)CC1)c1cccs1 | -24% | . | -12 | -1 | -4% | 5
SMILES | TDP1 cell noCPT | ClpP mod | IL1B secr inh | D3 ag | DT40 TDP1 CPT | DRD3 antagonist
CCNC(=O)C1CCCN(C(=O)c2ccc(N(C)C)cc2)CC1 (centres undefined) | 12% | -1% | 22 | 5 | -13% | 7
N#CC1(NC(=O)COc2ccc3ccc(=O)oc3c2)CCCCC1 | 0% | 35µM* | -12 | -6 | -19% | 4
O=C(Nc1cc(C(F)(F)F)ccc1N1CCCC1)c1ccc2c(c1)OCO2 | ? | 0% | -6 | -3 | -19% | 8
O=C(CSc1nc2ccccc2c(=O)n1-c1ccc(F)c(Cl)c1)Nc1cccc(S(=O)(=O)N2CCOCC2)c1 | ? | -7% | 9 | -5 | 16µM* | ?
COCCCNC(=O)c1cccc2c(-c3ccc(OC)cc3C)coc12 | ? | 0% | -6 | 4 | 18µM* | 19
CCCn1c(SCC(=O)c2[nH]c(C)c(C(C)=O)c2C)n[nH]c1=O | -4% | . | 68 | 14 | 2% | 2
CCN(CCCNC(=O)CNC(=O)c1nn(-c2ccc(OC)c(OC)c2)c(=O)c2ccccc12)c1ccccc1 | 18µM* | . | ? | -9 | ? | 3
O=C(Nc1ccc(F)cc1)c1ccc(S(=O)(=O)N2CCCC2)cc1 | ? | . | -75* | 3 | 2% | -1
N#C/C(=C/Nc1ccccc1C(=O)O)C(N)=O | -1% | -3% | -4 | 2 | 2% | -3
O=c1c2sc(-c3ccccc3)cc2nc2n1CCCCC2 | 12µM* | . | . | 3 | -21% | 4
O=C(NC1CCN(Cc2ccccc2)CC1)c1cccc(OC(F)F)c1 | -20% | . | ? | -9 | -12% | -55*
O=C(NCCc1ccccc1)c1cc(-c2cccc(Cl)c2)on1 | -5% | 0% | . | -8 | -14% | .
O=C(Nc1ccc(C(F)(F)F)cc1)c1csc(-c2ccncc2)n1 | ? | . | ? | 4 | -10% | 2
O=C(NCC1(c2ccccc2)CCCC1)c1ccc(Br)o1 | 23µM* | 2% | -21 | -1 | ? | -9
C/C(=N\N1C(=O)c2ccccc2NC1c1ccccc1)c1ccccc1O (centres undefined) | 7.3µM* | -3% | 7 | -1 | 4.6µM* | -7
Cc1cccc(NC(=O)CCCn2c(C)c3cnn(-c4ccccc4)c(=O)c3c2C)c1C | ? | -3% | . | -6 | 21µM* | .
CN(CC(=O)N1CCN(Cc2ccccc2)CC1)S(=O)(=O)c1ccc(F)cc1 | -22% | -3% | -5 | -9 | -18% | -59*
CCN(CC(=O)Nc1cccc(S(=O)(=O)N(C)c2ccccc2)c1)Cc1ccccc1 | ? | -1% | 5 | -9 | 18µM* | -4
